# Test system: RARb homodimer (NR concentration 270 nM)
# Assay: PBM binding z-score (relative to random genomic background probes); higher = stronger binding; sequences stand for … in GC…GCGATTGACAGCGTAGAATGAAGG
# Outline: (§1)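 For binding z-scores, the reference was random background probes on custom Agilent 4×180K protein-binding microarrays. These arrays were incubated 1 h with ligand-free nuclear receptor dimers in PBS pH 7.4, 2% milk, 0.02% Triton X-100, 1 mM DTT, 0.2 mg/mL BSA and 0.4 mg/ml salmon testes DNA. Fluorescence was scanned after antibody detection of each partner (one per run) and regression-normalized.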
row,Sequence,PBM binding z-score
1,GTACCGAGGTGAATAGGTCGTTGATGAGTAGGCG,1.73
2,ATATGTAGGTTAGCTTGGGTCATTCAGACTAGGC,2.7
3,TCATATAGGTAATACAGGTGAAAGTAGGCATCTA,0.649
4,GCTGCTAGGTCAGGTTGGTCAGCTCACGGGTACG,2.66
5,GCTTGTAGATCAAGGTTCAGAAAGACTAAGCTAA,0.239
6,CCTCGGAGGACTGAAGGTCAGAGCTGTCCGCTTT,2.67
7,ATCTCTAGGTAAAGATAGTTCAGTCAATGCAAAT,0.999
8,GCGACTGAGGCATCAGCAGGTTACCATAACTTAA,-0.000366
9,ACTAGTTGGTCAGCTGAGGTCACAGACAATTCGG,4.19
10,AGAATGAGGTTATTAACATCAGGGAATTGCGGTC,0.673
11,CTACCAAGGTGAACAAAGTCGTTGATTACTATTC,0.608
12,CCTACTGGGCCAAGGTCATGGATCAGTCAAAGCA,3.54
13,TCATATACGTAATACAGGTGAAAGTCGGCATCTA,0.8
14,ATCTCTAGGTAACCAAGTTCAGTGAGTGCCGAAC,1.55
15,TCAAGTAGGTTAGTCGGGGCATTCAGCCAACATA,0.846
16,TAGCCTAGGTCATTGGCCCAGTATAGTACGCATC,2.57
17,GCTAGTTGGTCAGTAAAAGTTCACACACCGGTCG,3.69
18,GCTGCTAGGTCAGGTTGGTCCGCTAACGGGTACG,2.4
19,CCTAGTCGGTCAGGAGGTCACACACCGGATATGA,4.67
20,CGTCCAAAGTCAAGGTCAGTGAAAGAGACTCGAA,3.54

row,Sequence,PBM binding z-score
1,CCTCACGGGTCACGAGGTTATAGCACGACGAGCG,3.79
2,TCGAGTAGGTAAGTCGGGGCATTCAGCCAACATA,-0.0679
3,CGTCCAAGGTGAAGGTCAGTGAAAGAGACTCGAA,3.4
4,TCATATAGCTAAATGCTAGGTGAAAGTCCGATCT,0.184
5,CCTTACGGGTCAAGGATATAGCACGGGTGGTACG,3.04
6,ACTATTAGTTGACTTAGGGTAACCGATACGACGC,0.611
7,CCTTATGGGTCAAGGTTATAGCACGGGTGGTACG,2.91
8,TCATATAGGTAATACATGTGAAAGTCGGCATCTA,-0.0768
9,AGTCAAAGTTCAGGACGTGGTAACGTAAAGCACG,3.13
10,CCTACTGGGCCAAAGGTCAATGATTCCAATGCTC,4.35
11,CATCCTAGGTCAGGGCCAGTATAGGAGGAACGTT,2.73
12,ACTGACAGGTGATGAAGGTAACTCAGGCTATCAT,-0.0164
13,ACAGACAGGTGAGTGAAGATAACTCAGCTGGACG,-0.405
14,ACTATTAGTTGAGACGAGGACAACCGATAGGTTG,0.638
15,TCGAGTAGGTTAGTCGCGGCATTCAGCCAACATA,-0.376
16,CCTACTGGGCCATCAGGTCATTAATATCAACGTT,2.55
17,CCGACTGGTGCAAAGGTTACCATACTCAGTACGA,2.08
18,TTACCAAGGTGAGGTGAGGTCGTTGATCCAACTC,2.09
19,CCGAGTAGGGTATGGGGCATTCAGGCAACGGTGA,0.595
20,CCTGCTAGGTCGATGGTCAGCTAAAGCAGCTCGC,0.8

# Test system: RARg:RXRa (NR concentration 270 nM, RXRa partner concentration 90 nM)
# Assay: as above
# Outline: as §1
row,Sequence,PBM binding z-score
1,GTACCGAGGTGAATAGGTCGTTGATGAGTAGGCG,2.95
2,ATATGTAGGTTAGCTTGGGTCATTCAGACTAGGC,2.07
3,TCATATAGGTAATACAGGTGAAAGTAGGCATCTA,0.714
4,GCTGCTAGGTCAGGTTGGTCAGCTCACGGGTACG,2.78
5,GCTTGTAGATCAAGGTTCAGAAAGACTAAGCTAA,0.226
6,CCTCGGAGGACTGAAGGTCAGAGCTGTCCGCTTT,2.13
7,ATCTCTAGGTAAAGATAGTTCAGTCAATGCAAAT,0.494
8,GCGACTGAGGCATCAGCAGGTTACCATAACTTAA,-0.216
9,ACTAGTTGGTCAGCTGAGGTCACAGACAATTCGG,4.16
10,AGAATGAGGTTATTAACATCAGGGAATTGCGGTC,1.11
11,CTACCAAGGTGAACAAAGTCGTTGATTACTATTC,0.623
12,CCTACTGGGCCAAGGTCATGGATCAGTCAAAGCA,4.16
13,TCATATACGTAATACAGGTGAAAGTCGGCATCTA,0.758
14,ATCTCTAGGTAACCAAGTTCAGTGAGTGCCGAAC,0.591
15,TCAAGTAGGTTAGTCGGGGCATTCAGCCAACATA,0.431
16,TAGCCTAGGTCATTGGCCCAGTATAGTACGCATC,3.61
17,GCTAGTTGGTCAGTAAAAGTTCACACACCGGTCG,3.04
18,GCTGCTAGGTCAGGTTGGTCCGCTAACGGGTACG,2.29
19,CCTAGTCGGTCAGGAGGTCACACACCGGATATGA,5.93
20,CGTCCAAAGTCAAGGTCAGTGAAAGAGACTCGAA,3

row,Sequence,PBM binding z-score
1,CCTCACGGGTCACGAGGTTATAGCACGACGAGCG,5.79
2,TCGAGTAGGTAAGTCGGGGCATTCAGCCAACATA,-0.527
3,CGTCCAAGGTGAAGGTCAGTGAAAGAGACTCGAA,3.39
4,TCATATAGCTAAATGCTAGGTGAAAGTCCGATCT,0.0741
5,CCTTACGGGTCAAGGATATAGCACGGGTGGTACG,4.53
6,ACTATTAGTTGACTTAGGGTAACCGATACGACGC,0.744
7,CCTTATGGGTCAAGGTTATAGCACGGGTGGTACG,4.01
8,TCATATAGGTAATACATGTGAAAGTCGGCATCTA,0.625
9,AGTCAAAGTTCAGGACGTGGTAACGTAAAGCACG,4.04
10,CCTACTGGGCCAAAGGTCAATGATTCCAATGCTC,5.54
11,CATCCTAGGTCAGGGCCAGTATAGGAGGAACGTT,3.24
12,ACTGACAGGTGATGAAGGTAACTCAGGCTATCAT,0.199
13,ACAGACAGGTGAGTGAAGATAACTCAGCTGGACG,0.185
14,ACTATTAGTTGAGACGAGGACAACCGATAGGTTG,0.27
15,TCGAGTAGGTTAGTCGCGGCATTCAGCCAACATA,-0.336
16,CCTACTGGGCCATCAGGTCATTAATATCAACGTT,1.64
17,CCGACTGGTGCAAAGGTTACCATACTCAGTACGA,2.07
18,TTACCAAGGTGAGGTGAGGTCGTTGATCCAACTC,1.42
19,CCGAGTAGGGTATGGGGCATTCAGGCAACGGTGA,-0.153
20,CCTGCTAGGTCGATGGTCAGCTAAAGCAGCTCGC,0.222
